Residue numbers refer to the chain shown, from its start.
Assays:
Assay in all cases: PBM; 200 nM protein, PBS
Conditions in all cases: dsDNA, one strand shown
SIX6 [1] = molecular target: T1, SIX6 (Homo sapiens, UniProt O95475 114-200, L167M)
T1 sequence: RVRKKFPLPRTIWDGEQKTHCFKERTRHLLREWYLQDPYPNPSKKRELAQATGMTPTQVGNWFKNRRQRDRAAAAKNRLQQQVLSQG

HOXB6 [2] = molecular target: HOXB6 (Homo sapiens, UniProt P17509 132-218, K202E)
HOXA4 = HOXA4 (Homo sapiens, UniProt Q00056 201-287, R217L)
HOXB6 [3] = molecular target: HOXB6 (Homo sapiens, UniProt P17509 132-218)
HOXA2 [4] = molecular target: HOXA2 (Homo sapiens, UniProt O43364 129-215, R185T)
MSX2 = MSX2 (Homo sapiens, UniProt P35548 130-214, R199I)
HOXA2 [5] = molecular target: HOXA2 (Homo sapiens, UniProt O43364 129-215, R185K)
SIX6 [6] = molecular target: T2, SIX6 (Homo sapiens, UniProt O95475 114-200, T139Q)
T2 sequence: T1 sequence with T26Q, M54L

ALX1 [7] = molecular target: ALX1 (Homo sapiens, UniProt Q15699 118-204, L144V)
ALX1 [8] = molecular target: ALX1 (Homo sapiens, UniProt Q15699 118-204, L144R)
ALX1 [9] = molecular target: ALX1 (Homo sapiens, UniProt Q15699 118-204)
ALX3 [10] = molecular target: ALX3 (Homo sapiens, UniProt O95076 139-225, N203Q)
ALX3 [11] = molecular target: ALX3 (Homo sapiens, UniProt O95076 139-225)
ALX3 [12] = molecular target: ALX3 (Homo sapiens, UniProt O95076 139-225, N203S)
PITX2 = PITX2 (Homo sapiens, UniProt Q99697 72-157)
PAX4 = molecular target: T3, PAX4 (Homo sapiens, UniProt O43316 9-242, R227W)
T3 sequence: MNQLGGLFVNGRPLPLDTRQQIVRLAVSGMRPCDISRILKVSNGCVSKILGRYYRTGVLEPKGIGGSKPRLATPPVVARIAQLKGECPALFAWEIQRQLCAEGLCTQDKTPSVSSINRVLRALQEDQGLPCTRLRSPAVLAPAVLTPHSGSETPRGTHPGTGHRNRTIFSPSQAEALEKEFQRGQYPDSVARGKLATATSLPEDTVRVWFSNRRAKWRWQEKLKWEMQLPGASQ

NKX2-4 [13] = molecular target: T4, NKX2-4 (Homo sapiens, UniProt Q9H2Z4 175-261)
T4 sequence: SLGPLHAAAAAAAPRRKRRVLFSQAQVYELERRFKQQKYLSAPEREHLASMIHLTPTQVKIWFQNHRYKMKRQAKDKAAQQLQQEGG

SIX6 [14] = molecular target: T5, SIX6 (Homo sapiens, UniProt O95475 114-200, L143M)
T5 sequence: T1 sequence with L30M, M54L

SIX6 [15] = molecular target: T6, SIX6 (Homo sapiens, UniProt O95475 114-200, T165I)
T6 sequence: T1 sequence with T52I, M54L

VAX1 [16] = molecular target: VAX1 (Homo sapiens, UniProt Q5SQQ9 86-172)
VAX1 [17] = molecular target: VAX1 (Homo sapiens, UniProt Q5SQQ9 86-172, T142I)
VAX1 [18] = molecular target: VAX1 (Homo sapiens, UniProt Q5SQQ9 86-172, K157R)
HOXA2 [19] = molecular target: HOXA2 (Homo sapiens, UniProt O43364 129-215, Y150S)
HOXA2 [20] = molecular target: HOXA2 (Homo sapiens, UniProt O43364 129-215)
HOXD13 [21] = molecular target: HOXD13 (Homo sapiens, UniProt P35453 263-343, T313R)
HOXD13 [22] = molecular target: HOXD13 (Homo sapiens, UniProt P35453 263-343)
HOXD13 [23] = molecular target: HOXD13 (Homo sapiens, UniProt P35453 263-343, T313A)
NKX2-4 [24] = molecular target: T7, NKX2-4 (Homo sapiens, UniProt Q9H2Z4 175-261, R246Q)
T7 sequence: T4 sequence with R72Q

NKX2-6 [25] = molecular target: T8, NKX2-6 (Homo sapiens, UniProt A6NCS4 118-204, R150C)
T8 sequence: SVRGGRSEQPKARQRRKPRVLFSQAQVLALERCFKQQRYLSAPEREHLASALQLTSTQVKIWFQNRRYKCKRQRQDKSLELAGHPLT

SIX6 [26] = molecular target: T9, SIX6 (Homo sapiens, UniProt O95475 114-200, L143I)
T9 sequence: T1 sequence with L30I, M54L

NKX2-6 [27] = molecular target: T10, NKX2-6 (Homo sapiens, UniProt A6NCS4 118-204)
T10 sequence: T8 sequence with C33R

NKX2-6 [28] = molecular target: T11, NKX2-6 (Homo sapiens, UniProt A6NCS4 118-204, F151L)
T11 sequence: T8 sequence with C33R, F34L

HOXB6 (Homo sapiens, UniProt P17509 132-218), sequence (P17509 132-218): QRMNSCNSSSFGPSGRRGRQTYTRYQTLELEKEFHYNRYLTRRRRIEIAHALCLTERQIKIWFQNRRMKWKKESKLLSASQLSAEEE
HOXA2 (Homo sapiens, UniProt O43364 129-215, R185T), sequence (O43364 129-215 R185T): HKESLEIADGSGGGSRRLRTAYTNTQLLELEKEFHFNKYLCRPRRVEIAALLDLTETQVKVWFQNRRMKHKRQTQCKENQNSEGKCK
HOXA2 (Homo sapiens, UniProt O43364 129-215, Y150S), sequence (O43364 129-215 Y150S): as the sequence (O43364 129-215 R185T) above, with Y22S, T57R counted along it
HOXB6 (Homo sapiens, UniProt P17509 132-218, K202E), sequence (P17509 132-218 K202E): as the sequence (P17509 132-218) above, with K71E counted along it
HOXA2 (Homo sapiens, UniProt O43364 129-215), sequence (O43364 129-215): as the sequence (O43364 129-215 R185T) above, with T57R counted along it
HOXA2 (Homo sapiens, UniProt O43364 129-215, R185K), sequence (O43364 129-215 R185K): as the sequence (O43364 129-215 R185T) above, with T57K counted along it
HOXD13 (Homo sapiens, UniProt P35453 263-343, T313A), sequence (P35453 263-343 T313A): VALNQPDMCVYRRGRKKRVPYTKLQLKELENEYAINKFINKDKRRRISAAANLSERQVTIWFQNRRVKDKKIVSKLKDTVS
HOXD13 (Homo sapiens, UniProt P35453 263-343), sequence (P35453 263-343): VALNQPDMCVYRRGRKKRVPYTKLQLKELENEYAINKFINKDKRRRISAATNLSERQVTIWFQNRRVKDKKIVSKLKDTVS
ALX3 (Homo sapiens, UniProt O95076 139-225), sequence (O95076 139-225): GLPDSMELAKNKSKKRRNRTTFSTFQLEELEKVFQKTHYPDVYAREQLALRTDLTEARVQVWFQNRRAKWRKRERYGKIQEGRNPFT
HOXD13 (Homo sapiens, UniProt P35453 263-343, T313R), sequence (P35453 263-343 T313R): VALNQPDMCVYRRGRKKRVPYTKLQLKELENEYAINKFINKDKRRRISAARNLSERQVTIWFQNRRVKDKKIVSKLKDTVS
ALX3 (Homo sapiens, UniProt O95076 139-225, N203S), sequence (O95076 139-225 N203S): as the sequence (O95076 139-225) above, with N65S counted along it
ALX3 (Homo sapiens, UniProt O95076 139-225, N203Q), sequence (O95076 139-225 N203Q): as the sequence (O95076 139-225) above, with N65Q counted along it
VAX1 (Homo sapiens, UniProt Q5SQQ9 86-172, K157R), sequence (Q5SQQ9 86-172 K157R): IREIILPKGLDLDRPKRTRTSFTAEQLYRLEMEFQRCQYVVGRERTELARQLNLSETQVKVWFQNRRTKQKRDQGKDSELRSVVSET
MSX2, sequence (P35548 130-214 R199I): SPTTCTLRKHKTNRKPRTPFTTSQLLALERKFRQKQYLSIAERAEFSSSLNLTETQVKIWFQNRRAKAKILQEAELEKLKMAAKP
ALX1 (Homo sapiens, UniProt Q15699 118-204), sequence (Q15699 118-204): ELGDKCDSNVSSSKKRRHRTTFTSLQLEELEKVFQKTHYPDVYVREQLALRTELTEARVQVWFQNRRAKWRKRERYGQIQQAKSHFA
ALX1 (Homo sapiens, UniProt Q15699 118-204, L144V), sequence (Q15699 118-204 L144V): as the sequence (Q15699 118-204) above, with L27V counted along it
VAX1 (Homo sapiens, UniProt Q5SQQ9 86-172), sequence (Q5SQQ9 86-172): as the sequence (Q5SQQ9 86-172 K157R) above, with R72K counted along it
HOXA4, sequence (Q00056 201-287 R217L): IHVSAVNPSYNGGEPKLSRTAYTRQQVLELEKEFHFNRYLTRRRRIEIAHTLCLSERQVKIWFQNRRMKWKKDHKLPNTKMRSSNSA
VAX1 (Homo sapiens, UniProt Q5SQQ9 86-172, T142I), sequence (Q5SQQ9 86-172 T142I): as the sequence (Q5SQQ9 86-172 K157R) above, with T57I, R72K counted along it
ALX1 (Homo sapiens, UniProt Q15699 118-204, L144R), sequence (Q15699 118-204 L144R): as the sequence (Q15699 118-204) above, with L27R counted along it

ACGATCCG
binding signal (SIX6 [1]): 9.98 upbm affinity estimate (log intensity, higher = more binding, comparable within an allelic series)

CCGATACC
binding signal (SIX6 [1]): 10 upbm affinity estimate (log intensity, higher = more binding, comparable within an allelic series)

AATCGATT
binding signal (HOXB6 [2]): 9.7 upbm affinity estimate (log intensity, higher = more binding, comparable within an allelic series)
binding signal (HOXA4): 12 upbm affinity estimate (log intensity, higher = more binding, comparable within an allelic series)
binding signal (HOXB6 [3]): 11 upbm affinity estimate (log intensity, higher = more binding, comparable within an allelic series)

CTAATCAC
binding signal (HOXA2 [4]): 12.7 upbm affinity estimate (log intensity, higher = more binding, comparable within an allelic series)
binding signal (MSX2): 11.1 upbm affinity estimate (log intensity, higher = more binding, comparable within an allelic series)
binding signal (HOXA2 [5]): 13.3 upbm affinity estimate (log intensity, higher = more binding, comparable within an allelic series)

GGGATCAC
binding signal (SIX6 [6]): 11.1 upbm affinity estimate (log intensity, higher = more binding, comparable within an allelic series)

CGGGTATC
binding signal (SIX6 [6]): 11.1 upbm affinity estimate (log intensity, higher = more binding, comparable within an allelic series)

ACGGATAA
binding signal (ALX1 [7]): 8.5 upbm affinity estimate (log intensity, higher = more binding, comparable within an allelic series)
binding signal (ALX1 [8]): 8.23 upbm affinity estimate (log intensity, higher = more binding, comparable within an allelic series)
binding signal (ALX1 [9]): 8.73 upbm affinity estimate (log intensity, higher = more binding, comparable within an allelic series)

AAATGGGT
binding signal (ALX3 [10]): 8.27 upbm affinity estimate (log intensity, higher = more binding, comparable within an allelic series)
binding signal (ALX3 [11]): 9.3 upbm affinity estimate (log intensity, higher = more binding, comparable within an allelic series)
binding signal (ALX3 [12]): 8.31 upbm affinity estimate (log intensity, higher = more binding, comparable within an allelic series)

TCTTATCA
binding signal (ALX3 [10]): 8.33 upbm affinity estimate (log intensity, higher = more binding, comparable within an allelic series)
binding signal (ALX3 [11]): 9.29 upbm affinity estimate (log intensity, higher = more binding, comparable within an allelic series)
binding signal (ALX3 [12]): 8.36 upbm affinity estimate (log intensity, higher = more binding, comparable within an allelic series)

TCTGATCA
binding signal (PITX2): 9.44 upbm affinity estimate (log intensity, higher = more binding, comparable within an allelic series)
binding signal (PAX4): 9.94 upbm affinity estimate (log intensity, higher = more binding, comparable within an allelic series)

ACTACTAG
binding signal (NKX2-4 [13]): 11.1 upbm affinity estimate (log intensity, higher = more binding, comparable within an allelic series)

ATATACCC
binding signal (SIX6 [14]): 10.9 upbm affinity estimate (log intensity, higher = more binding, comparable within an allelic series)
binding signal (SIX6 [15]): 11 upbm affinity estimate (log intensity, higher = more binding, comparable within an allelic series)

AATTGCGA
binding signal (VAX1 [16]): 9.89 upbm affinity estimate (log intensity, higher = more binding, comparable within an allelic series)
binding signal (VAX1 [17]): 9.67 upbm affinity estimate (log intensity, higher = more binding, comparable within an allelic series)
binding signal (VAX1 [18]): 9.62 upbm affinity estimate (log intensity, higher = more binding, comparable within an allelic series)

AGGGGTCA
binding signal (NKX2-4 [13]): 11.2 upbm affinity estimate (log intensity, higher = more binding, comparable within an allelic series)

CAGCAGGG
binding signal (HOXB6 [2]): 9.1 upbm affinity estimate (log intensity, higher = more binding, comparable within an allelic series)
binding signal (HOXA2 [4]): 7.49 upbm affinity estimate (log intensity, higher = more binding, comparable within an allelic series)
binding signal (HOXA2 [5]): 10.3 upbm affinity estimate (log intensity, higher = more binding, comparable within an allelic series)
binding signal (HOXA2 [19]): 10.3 upbm affinity estimate (log intensity, higher = more binding, comparable within an allelic series)
binding signal (HOXA2 [20]): 7.08 upbm affinity estimate (log intensity, higher = more binding, comparable within an allelic series)
binding signal (HOXB6 [3]): 9.13 upbm affinity estimate (log intensity, higher = more binding, comparable within an allelic series)

AGCCTTGC
binding signal (HOXB6 [2]): 9.12 upbm affinity estimate (log intensity, higher = more binding, comparable within an allelic series)
binding signal (HOXA2 [4]): 7.13 upbm affinity estimate (log intensity, higher = more binding, comparable within an allelic series)
binding signal (HOXA2 [5]): 10.3 upbm affinity estimate (log intensity, higher = more binding, comparable within an allelic series)
binding signal (HOXA2 [19]): 10.6 upbm affinity estimate (log intensity, higher = more binding, comparable within an allelic series)
binding signal (HOXA2 [20]): 7.12 upbm affinity estimate (log intensity, higher = more binding, comparable within an allelic series)
binding signal (HOXB6 [3]): 8.94 upbm affinity estimate (log intensity, higher = more binding, comparable within an allelic series)

CCACGGGC
binding signal (HOXB6 [2]): 9 upbm affinity estimate (log intensity, higher = more binding, comparable within an allelic series)
binding signal (HOXD13 [21]): 9.41 upbm affinity estimate (log intensity, higher = more binding, comparable within an allelic series)
binding signal (HOXD13 [22]): 9.46 upbm affinity estimate (log intensity, higher = more binding, comparable within an allelic series)
binding signal (HOXD13 [23]): 9.44 upbm affinity estimate (log intensity, higher = more binding, comparable within an allelic series)
binding signal (HOXB6 [3]): 9.06 upbm affinity estimate (log intensity, higher = more binding, comparable within an allelic series)

AGTTCGAG
binding signal (NKX2-4 [13]): 11.3 upbm affinity estimate (log intensity, higher = more binding, comparable within an allelic series)
binding signal (NKX2-4 [24]): 11.6 upbm affinity estimate (log intensity, higher = more binding, comparable within an allelic series)

CGAGGCTC
binding signal (HOXB6 [2]): 9.01 upbm affinity estimate (log intensity, higher = more binding, comparable within an allelic series)
binding signal (NKX2-6 [25]): 9.43 upbm affinity estimate (log intensity, higher = more binding, comparable within an allelic series)
binding signal (HOXB6 [3]): 9.11 upbm affinity estimate (log intensity, higher = more binding, comparable within an allelic series)

ATCTGATC
binding signal (SIX6 [14]): 11 upbm affinity estimate (log intensity, higher = more binding, comparable within an allelic series)
binding signal (SIX6 [26]): 10.4 upbm affinity estimate (log intensity, higher = more binding, comparable within an allelic series)

GGACCCCC
binding signal (HOXB6 [2]): 8.73 upbm affinity estimate (log intensity, higher = more binding, comparable within an allelic series)
binding signal (NKX2-6 [27]): 9.37 upbm affinity estimate (log intensity, higher = more binding, comparable within an allelic series)
binding signal (NKX2-6 [28]): 8.99 upbm affinity estimate (log intensity, higher = more binding, comparable within an allelic series)
binding signal (HOXB6 [3]): 8.68 upbm affinity estimate (log intensity, higher = more binding, comparable within an allelic series)

ATACATAC
binding signal (SIX6 [26]): 10.4 upbm affinity estimate (log intensity, higher = more binding, comparable within an allelic series)

CGGAGGCC
binding signal (HOXB6 [2]): 8.93 upbm affinity estimate (log intensity, higher = more binding, comparable within an allelic series)
binding signal (HOXA2 [4]): 7.34 upbm affinity estimate (log intensity, higher = more binding, comparable within an allelic series)
binding signal (HOXD13 [21]): 9.47 upbm affinity estimate (log intensity, higher = more binding, comparable within an allelic series)
binding signal (HOXA2 [5]): 10.1 upbm affinity estimate (log intensity, higher = more binding, comparable within an allelic series)
binding signal (HOXD13 [22]): 9.47 upbm affinity estimate (log intensity, higher = more binding, comparable within an allelic series)
binding signal (HOXD13 [23]): 9.66 upbm affinity estimate (log intensity, higher = more binding, comparable within an allelic series)
binding signal (HOXA2 [19]): 10.3 upbm affinity estimate (log intensity, higher = more binding, comparable within an allelic series)
binding signal (HOXA2 [20]): 7.12 upbm affinity estimate (log intensity, higher = more binding, comparable within an allelic series)
binding signal (HOXB6 [3]): 8.97 upbm affinity estimate (log intensity, higher = more binding, comparable within an allelic series)

AGATATCC
binding signal (SIX6 [14]): 10.9 upbm affinity estimate (log intensity, higher = more binding, comparable within an allelic series)

— article PMC11006913
